Assay [1] is described as follows: qHTS assay for small molecules that induce genotoxicity in human embryonic kidney cells expressing luciferase-tagged ATAD5 (AID 651632). Also: nearly all actives have a fitted effect of over 15% in size. An outline of the steps:
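Increased luciferase signal from ATAD5-tagged reporter cells indicates DNA-damage-driven ATAD5 induction. HEK293T cells are treated for 16 hr at 37C before detection with Amplite.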

The nature of assay [2]: qHTS assay for small molecule agonists of the p53 signaling pathway - cell viability (AID 651633; calls by dose curve;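 also: p53RE-bla HCT reporter cells with a stable beta-lactamase p53 reporter; series mostly up to about 83 µM; nearly all actives have a fitted effect of over 30% in size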). An outline of the steps: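 p53RE-bla cells were treated with compound for 16 hours at 37 C. Cytotoxicity was then measured as CellTiter-Glo luminescence after 30 min at room temperature.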
For orientation: In qHTS, concentration-response curves come from the screen itself.

A short description of assay [3]: qHTS assay for small molecules that induce genotoxicity in human embryonic kidney cells expressing luciferase-tagged ATAD5 - cell viability (AID 651634; calls by dose curve; also: nearly all actives have a fitted effect of over 25% in size). An outline of the steps: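 Cytotoxicity counterscreen in HEK293T cells bearing an ATAD5-luciferase reporter: live-cell protease activity measured by CellTiter-Fluor fluorescence after 15.5 hr compound exposure.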

Assay [4] in a line: qHTS assay for small molecule disruptors of the mitochondrial membrane potential - cell viability (AID 720634; calls by dose curve;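 also: human HepG2 liver cancer cells; series mostly up to about 83 µM; nearly all actives have a fitted effect of over 20% in size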). An outline of the steps:
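After overnight attachment at 37 C, HepG2 cells received compound or DMSO vehicle for 1 hr. Viability is then taken from ATP-driven luminescence following a 30 min room-temperature CellTiter-Glo step.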

Assay [5] in a line: qHTS assay for small molecule disruptors of the mitochondrial membrane potential (AID 720635). Also: potency is read from the fitted curve at half-maximal effect. An outline of the steps: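 HepG2 cells exposed to compound 1 hr at 37C, then Mito-MPS dye 30 min. Ratio read of aggregate (540/590 nm) versus monomer (490/535 nm) fluorescence.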
A short description of assay [6]: qHTS assay to test for compound auto fluorescence at 590 nm (red) in HepG2 cells (AID 720674). An outline of the steps: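 Fluorescence at 590 nm emission following 540 nm excitation was recorded from HepG2 wells one hour after compound transfer, with DMSO-only wells as vehicle and Rose Bengal sodium equivalency as the scale.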
Assay [7] is described as follows: qHTS assay to test for compound auto fluorescence at 535 nm (green) in HepG2 cells (AID 720675).
A short description of assay [8]: qHTS assay to test for compound auto fluorescence at 460 nm (blue) in HEK293 cells (AID 720678). An outline of the steps: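 Triamterene serves as the blue fluorophore standard. Compound signal at 405/460 nm is read in HEK293 wells (2,000 cells, 10% dialyzed FBS) after overnight treatment at 37C.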
Assay [9] in a line: qHTS assay to test for compound auto fluorescence at 590 nm (red) in HEK293 cells (AID 720679). An outline of the steps: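 We plated HEK293 cells in 10% dialyzed FBS medium, let them adhere for 4-5 hr, then added 23 nL compound. Overnight at 37C and 5% CO2 preceded fluorescence measurement at 540/590nm.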
Assay [10] in a line: qHTS assay to test for compound auto fluorescence at 535 nm (green) in HEK293 cells (AID 720680).
Assay [11] can be described thus: qHTS assay to test for compound auto fluorescence at 460 nm (blue) in HEK293 cell free culture (AID 720681). An outline of the steps:
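Compounds were added to cell-free DMEM with 10% FBS and fluorescence read directly. The blue channel used 405 nm excitation and 460 nm emission, with triamterene as the reference fluorophore.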

Assay [12] can be described thus: qHTS assay to test for compound auto fluorescence at 535 nm (green) in HEK293 cell free culture (AID 720682). An outline of the steps:
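Green-channel intensity (Ex/Em 485/535 nm) was recorded from compound-treated wells containing only DMEM with 10% FBS. Fluorescein provided the equivalency standard.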

Assay [13] in a line: qHTS assay to test for compound auto fluorescence at 590 nm (red) in HEK293 cell free culture (AID 720683). An outline of the steps:
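Cell-free wells of DMEM with 10% FBS received compound, and intrinsic fluorescence was read at excitation/emission 540/590 nm. Values expressed as equivalence to Rose Bengal sodium.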

Assay [14] is described as follows: qHTS assay to test for compound auto fluorescence at 590 nm (red) in HepG2 cell free culture (AID 720684). An outline of the steps: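 Compound was pinned into wells holding MEM with 10% FBS and no cells, and red fluorescence was read at Ex/Em 540/590 nm. Signal is expressed as auto fluorescence equivalency relative to Rose Bengal sodium.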
Assay [15] can be described thus: qHTS assay to test for compound auto fluorescence at 460 nm (blue) in HepG2 cell free culture (AID 720685). An outline of the steps:
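Compound (23 nL) or DMSO pinned into cell-free MEM with 10% FBS; blue fluorescence read at 405/460 nm excitation/emission, expressed as auto-fluorescence equivalency to triamterene.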

Assay [16] in a line: qHTS assay to test for compound auto fluorescence at 535 nm (green) in HepG2 cell free culture (AID 720686).
Assay [17] can be described thus: qHTS assay to test for compound auto fluorescence at 460 nm (blue) in HepG2 cells (AID 720687). An outline of the steps: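 HepG2 cells in MEM with 10% FBS, attached overnight at 37 C, were exposed to compound or DMSO for 1 hr at 37 C, 5% CO2. Blue fluorescence was read at 405/460 nm, with triamterene as reference fluorophore.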
A short description of assay [18]: qHTS assay for small molecule agonists of the p53 signaling pathway (AID 651631; calls by dose curve; also: nearly all actives have a fitted effect of over 15% in size). An outline of the steps:
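We treat p53RE-bla HCT-116 cells with compounds for 16 h at 37 °C, add LiveBLAzer B/G FRET substrate for 2 h at room temperature, and measure fluorescence intensity.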

Assay [19] has as its target Glucocorticoid receptor (Homo sapiens) (UniProt P04150). As to the kind of experiment: qHTS assay to identify small molecule agonists of the glucocorticoid receptor (GR) signaling pathway (AID 720691; active = well fitted activation curve with a large enough effect in the signal ratio in the repeat runs, not every such curve was filed as active; the % refers to the signal ratio). An outline of the steps:
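Agonist mode in a HeLa line carrying a GRE-controlled beta-lactamase reporter. Compounds act for 18 h at 37 C before a 2 h room-temperature FRET substrate step and fluorescence reading.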

The target is the same in assay [20]. The experiment in a line: qHTS assay to identify small molecule antagonists of the glucocorticoid receptor (GR) signaling pathway (AID 720692; active = well fitted inhibition curve with a large enough effect in the signal ratio in the repeat runs, not every such curve was filed as active; the % refers to the signal ratio). An outline of the steps:
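Cells plated, rested 4 h at 37 C/5% CO2; compounds in DMSO pin-transferred; dexamethasone added to 5 nM final; 18 h at 37 C; B/G FRET substrate added, 2 h room temperature; fluorescence measured.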

Data on 8 molecules can be found in PubChem BioAssay (Tox21).

A number with no mark means an inactive call. Results filed as inconclusive are left out. Calls of active or inactive are those of the source. Unless noted, calls follow the shape of the dose curve; as a rule, active = well fitted curve in the direction sought with a large enough effect in the repeat runs; inconclusive = weak or mixed curves; inactive = no such curve, though single readings can be large; an effect the other way counts as inactive or inconclusive.

Glucocorticoid receptor (Homo sapiens), sequence (P04150 whole entry, looked up): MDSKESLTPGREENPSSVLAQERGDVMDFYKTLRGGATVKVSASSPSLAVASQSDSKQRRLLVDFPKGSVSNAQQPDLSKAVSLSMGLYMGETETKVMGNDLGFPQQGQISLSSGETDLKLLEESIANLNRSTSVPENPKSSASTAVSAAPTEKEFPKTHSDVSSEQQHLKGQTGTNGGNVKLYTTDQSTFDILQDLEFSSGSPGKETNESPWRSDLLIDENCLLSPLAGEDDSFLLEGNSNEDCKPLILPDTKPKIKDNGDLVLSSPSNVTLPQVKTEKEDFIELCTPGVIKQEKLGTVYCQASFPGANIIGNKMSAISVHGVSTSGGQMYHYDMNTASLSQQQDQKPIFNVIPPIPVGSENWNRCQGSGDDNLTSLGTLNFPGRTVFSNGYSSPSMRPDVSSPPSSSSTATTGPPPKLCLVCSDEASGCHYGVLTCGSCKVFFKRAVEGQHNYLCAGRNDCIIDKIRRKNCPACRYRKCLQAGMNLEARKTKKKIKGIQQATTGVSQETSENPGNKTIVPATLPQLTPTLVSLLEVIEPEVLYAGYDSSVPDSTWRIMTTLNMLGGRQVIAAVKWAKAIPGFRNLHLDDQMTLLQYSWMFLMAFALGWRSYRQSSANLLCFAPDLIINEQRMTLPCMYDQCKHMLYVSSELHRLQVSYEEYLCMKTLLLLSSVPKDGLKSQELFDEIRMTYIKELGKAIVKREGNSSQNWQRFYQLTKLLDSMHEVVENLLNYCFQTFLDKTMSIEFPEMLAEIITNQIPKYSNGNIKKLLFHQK

Consider `CC(C)[C@H]1CC[C@H](C)C[C@@H]1O`, for which the result in [1], in assay [2], in assay [4], in assay [6], in [7] and in [8] was inactive. Also, the call in assay [9], in assay [10], in assay [11], in [12], in assay [13] and in assay [14] was inactive. Moreover, the molecule was classed as inactive in [15], in [16] and in [17]. The Potency result in [3] and in assay [5] was “inactive” each time.
Consider `CCCCOC(=O)[C@H](C)O`, for which the outcome in assay [18], in assay [1], in assay [4], in assay [6], in assay [7] and in assay [8] was inactive. Also, the result in assay [9], in [10], in assay [11], in assay [12], in [13] and in [14] was inactive. Besides, the outcome in assay [15], in assay [16] and in assay [17] was inactive. Also, the Potency result in assay [3] and in assay [19] was “inactive” in each case.
Regarding `CC(=O)CCc1ccc(OC(C)=O)cc1`, the result in [18], in assay [1], in assay [4], in assay [6], in assay [7] and in assay [8] was inactive. The molecule was called inactive in assay [9], in assay [10], in [11], in [12], in assay [13] and in assay [14]. The molecule was classed as inactive in assay [15], in [16] and in assay [17]. Also, the Potency result in assay [5] and in assay [19] was “inactive” throughout.
`C#CCN[C@@H]1CCc2ccccc21`: the outcome in assay [18], in assay [1], in [4], in assay [6], in [7] and in assay [8] was inactive. The molecule was classed as inactive in assay [9], in assay [10], in [11], in assay [12], in assay [13] and in [14]. Also, the result in assay [15], in assay [16] and in assay [17] was inactive. Moreover, the Potency entry in assay [3] and in assay [5] was “inactive” in each case.
Consider `CC(C)c1ccc(C=O)cc1`, for which the result in assay [18], in assay [1], in assay [4], in assay [6], in assay [7] and in assay [8] was inactive. Moreover, the call in [9], in assay [10], in assay [11], in [12], in assay [13] and in assay [14] was inactive. Besides, the molecule was classed as inactive in [15], in [16] and in [17]. Further, the Potency entry in [5] and in [19] was “inactive” in each case.
`Cc1ccc2c(c1)C(=O)c1ccccc1C2=O`: the molecule was called inactive in [18], in assay [7], in [8], in [9], in [10] and in [11]. The call in assay [12], in assay [13], in [14], in [15], in assay [16] and in assay [17] was inactive. In addition, the Potency result in [3] and in [19] was “inactive” in each case. Further, the Potency in assay [5] is 6.09 µM (active).
`COS(=O)(=O)O`: the call in assay [18], in [1], in assay [4], in [6], in assay [7] and in [8] was inactive. The result in assay [10], in [11], in [12], in assay [13], in assay [14] and in assay [15] was inactive. Moreover, the molecule was called inactive in [16] and in [17]. Moreover, the Potency entry in assay [3] and in assay [5] was “inactive” throughout.
In the case of `COC(=O)CCCCC(=O)O`, the call in assay [18], in assay [1], in assay [4], in assay [6], in [7] and in assay [8] was inactive. In addition, the result in [10], in assay [11], in assay [12], in [13], in [14] and in assay [15] was inactive. The call in assay [16], in assay [17] and in assay [20] was inactive. Besides, the Potency result in assay [3] and in assay [19] was “inactive” each time.
